Screens deposited in PubChem BioAssay by Broad Institute.
ID4 SMM: binds human ID4 protein on microarray; small molecule microarray, Flag-ID4 binding, fluorescence F/B; calls only; 31,000 tested, 1.2% active; AID 624137; call rule not given here;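 note: a binder raises fluorescence above local background on the spot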
Target sequence (P47928 whole entry, looked up): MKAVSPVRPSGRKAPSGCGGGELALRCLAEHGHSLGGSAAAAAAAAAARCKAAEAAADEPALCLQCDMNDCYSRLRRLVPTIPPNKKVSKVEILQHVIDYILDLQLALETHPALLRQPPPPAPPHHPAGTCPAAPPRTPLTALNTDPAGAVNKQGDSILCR
p53 PUMA act: restores mutant p53 pathway signaling in SW480 cells | SW480 PUMA-promoter luciferase, p53 mutant reactivation | activation, % at 9.98 µM | 28,000 tested, 1.5% active | AID 624151; in the data active = activation above about 52%
Large screens that a line does not name were inactive. Compounds with a hit are over-represented: about 2.1% of the library has one in this group of screens.

O=C(O)c1cccc(NC(=O)C2(c3ccccc3)CCN(S(=O)(=O)c3ccccc3)CC2)c1	none
C[C@@H](NC(=O)C[C@@H]1CC[C@H](NC(=O)c2cccnc2)[C@H](CO)O1)c1ccccc1	none (no result: p53 PUMA act)
O=C(N[C@@H](Cc1ccccc1)Cn1cc(CN2C(=O)COC[C@H]2c2ccccc2)nn1)c1ccccc1	none (no result: p53 PUMA act)
COc1ccc(-c2cc(C(=O)OCc3ccco3)c3ccccc3n2)cc1OC	none
COc1ccc(OCC(=O)Nc2cc(OC)ccc2OC)cc1	none
Cc1ccc2nc(-c3ccc(NC(=O)Cn4nc([N+](=O)[O-])c(Cl)c4C)cc3)sc2c1	p53 PUMA act 79.9
Cc1cc(C)nc(NS(=O)(=O)c2ccc(NC(=O)c3ccc(-c4ccccc4)cc3)cc2)n1	none
CNC[C@@H]1Oc2ccc(NC(=O)Nc3cccc4ccccc34)cc2CC(=O)N([C@@H](C)CO)C[C@H]1C	ID4 SMM active
Cc1noc(C)c1NC(=O)Nc1ccc2c(c1)C(=O)N([C@H](C)CO)C[C@H](C)[C@H](CN(C)CC1CC1)O2	none
O=C(COc1ccc(Br)cc1Cl)Nc1ccccc1CO	p53 PUMA act 75.5
COc1ccc(Cl)cc1NC(=O)COc1ccccc1[N+](=O)[O-]	none
COc1cccc(S(=O)(=O)N2CCCC2C(=O)O)c1 (stereo unspecified)	none
O=C1c2ccccc2C2CC(c3cc(Cl)ccc3Cl)=NN12 (stereo unspecified)	p53 PUMA act 78.8
O=C(CCCC(=O)Nc1ccccc1)Nc1ccccc1	none
O=c1cc(-c2ccccc2)oc2cccc(O)c12	none (no result: p53 PUMA act)
N#Cc1ccccc1CSc1ncn[nH]1	none
Cc1noc(C)c1NC(=O)N(C)C[C@H]1OCCCC[C@@H](C)Oc2ccc(NS(C)(=O)=O)cc2C(=O)N([C@H](C)CO)C[C@@H]1C	none
COc1ccc(C(=O)Nc2sc3c(c2C(=O)Nc2cccc(OC)c2)CCC3)cc1	p53 PUMA act 70.8
Cc1cc(C)c(NC(=O)CSc2nc3ccc(NC(=O)c4ccccc4C)cc3s2)c(C)c1	none
COc1ccccc1/C=C/C(=O)N1CCCC(c2ccccc2)C1 (stereo unspecified)	p53 PUMA act 101.4
CNC[C@H]1Oc2ccc(NC(=O)Nc3c(C)noc3C)cc2CC(=O)N([C@H](C)CO)C[C@H]1C	none
COc1ccc(CNc2nc(-c3ccc(Cl)cc3)nn2C(=O)c2ccco2)cc1	p53 PUMA act 86.8
C[C@H](CO)N1C[C@H](C)[C@H](CN(C)C(=O)Nc2ccc(F)cc2)Oc2ccc(NS(=O)(=O)c3cn(C)cn3)cc2CC1=O	none
COc1ccc(Nc2nc(N)nc(CSc3nccn3C)n2)cc1	none
COc1ccc(CN(C)C[C@@H]2Oc3ccc(NC(=O)Cc4ccccc4)cc3C(=O)N([C@H](C)CO)C[C@@H]2C)cc1	none
C[C@H]1CN([C@@H](C)CO)S(=O)(=O)c2ccc(C#CCN(C)C)cc2O[C@@H]1CN(C)C(=O)Nc1ccccc1F	none
Cc1cccc(C(=O)NCc2n[nH]c(=S)n2-c2ccccc2)c1	ID4 SMM active
COc1ccccc1NC(=O)COc1ccc(Cl)cc1CO	p53 PUMA act 62.9
NC(=O)c1c(NC(=O)Cn2c(=O)oc3ccccc32)sc2c1CCCC2	none
COc1ccc(CN(C)C[C@@H]2Oc3c(NC(=O)NC4CCCCC4)cccc3C(=O)N([C@H](C)CO)C[C@@H]2C)cc1	none
CCOc1ccc(NC(=O)CSc2ncccn2)cc1	p53 PUMA act 54.2
COC(=O)c1cc(OC)c(OC)cc1NC(=O)COc1ccc(Cl)cc1Cl	none
Cc1cc(OCC(=O)Nc2ccccc2CO)cc(C)c1Br	none
CNC[C@H]1Oc2ccc(NC(=O)CCN3CCOCC3)cc2CC(=O)N([C@@H](C)CO)C[C@@H]1C	ID4 SMM active
Cc1cc(C)c(C#N)c(SCC(=O)Nc2ccc(C(N)=O)cc2)n1	p53 PUMA act 105.3
CC(C)NC(=O)N(C)C[C@@H]1Oc2ccc(NS(C)(=O)=O)cc2C(=O)N([C@H](C)CO)C[C@@H]1C	none (no result: ID4 SMM)
C[C@]1(CO)CCC[C@]2(C)C3=C(C[C@@H](O)C12)C(=O)OC3 (stereo partly specified)	none (no result: ID4 SMM)
C[C@H](CO)N1C[C@H](C)[C@@H](CN(C)Cc2ccccc2C(=O)O)Oc2ncc(C3=CCCCC3)cc2C1=O	ID4 SMM active
Cc1noc(C)c1NC(=O)N(C)C[C@H]1Oc2ccc(NC(=O)Nc3ccc(F)cc3)cc2CC(=O)N([C@H](C)CO)C[C@H]1C	ID4 SMM active
CCCN(C)C[C@H]1Oc2cc(C#CC3CC3)ccc2S(=O)(=O)N([C@H](C)CO)C[C@H]1C	none (no result: p53 PUMA act)
COc1ccc(C(=O)NCc2n[nH]c(=S)n2C)cc1OC	none
COc1ccc(OCC(=O)Nc2ccc3oc(-c4ccc(C)c(C)c4)nc3c2)cc1	none
Cc1cc(CNC(=S)Nc2cccc([N+](=O)[O-])c2)nn1C	none
O=S(=O)(N[C@@H]1CCCN(Cc2cccc(OCCO)c2)C1)c1ccc2ccccc2c1	none (no result: p53 PUMA act)
NC(=O)c1c(NC(=O)C2CC(=O)N(c3ccccc3)C2)sc2c1CCCC2 (stereo unspecified)	ID4 SMM active
O=C(CSc1ncccn1)Nc1ccc(Cl)cc1Cl	p53 PUMA act 133.5
COc1ccc(OC)c(NC(=O)c2c(NC(=O)c3ccco3)sc3c2CCC3)c1	none
Cc1noc(C)c1NC(=O)Nc1ccc2c(c1)C(=O)N([C@@H](C)CO)C[C@H](C)[C@H](CN(C)C(=O)NC(C)C)OCCCC[C@H](C)O2	none
O=C(Nc1ccccc1)N[C@H](Cc1ccccc1)Cn1cc(CN2C(=O)COC[C@H]2c2ccccc2)nn1	ID4 SMM active (no result: p53 PUMA act)
Cc1cc(C(F)(F)F)nc(SCC(=O)Nc2ccc(I)cc2)c1C#N	none
C[C@H](CO)N1C[C@H](C)[C@H](CN(C)CC2CC2)Oc2cc(Br)ccc2S1(=O)=O	none (no result: p53 PUMA act)
N#Cc1cc2c(nc1SCC(=O)Nc1ccccc1C(F)(F)F)CCC2	p53 PUMA act 111.3
Cc1cc2nc(SCc3ccccc3C#N)[nH]c2cc1C	p53 PUMA act 67.7
COC(=O)c1ccccc1NC(=O)CNC(=O)c1ccc(Cl)cc1Cl	none
CCc1ccc(OCC(=O)Nc2cc(OC)ccc2OC)c(Br)c1	p53 PUMA act 58.0
CCCc1c(C)nc2ccc(Br)cc2c1SCCC(=O)O	none
O=C1c2ccccc2C(=O)N1CCCSc1nccn1-c1cc(Cl)ccc1Cl	none
Cc1cc(C)c(C#N)c(SCC(=O)Nc2sc3c(c2C#N)CCC3)n1	none
CCn1c(SCC(=O)Nc2cccc(SC)c2)nnc1-c1cc2cc(Br)ccc2o1	none
COc1ccc(OCC(=O)Nc2sc3c(c2C#N)CCC3)cc1	p53 PUMA act 94.4
